The full list was thinned out, with hits kept by preference.
ER stress surv = ER stress cell death inhibition; CSM14.1 thapsigargin ER stress survival, ATP luminescence; relative survival (cellular ATP), % at 15 µg/mL (by protocol); actives 0.33% (n = 48,000);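 active = survival measured by cellular ATP above 50% at 15 µg/ml in the first screen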;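 also: cell death triggered by about 15 µM thapsigargin; ATP read 24 h after thapsigargin was added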
Hits are given with their value; 0 = inactive.

SMILES | ER stress surv
COc1cccc(N2C(=O)CC(N3CCN(C(c4ccccc4)c4ccccc4)CC3)C2=O)c1 (stereo unspecified) | 0
Cn1c2c(c3cc(C4CCCCC4)ccc31)CCC/C2=N\O | 0
COc1ccc(CN2CCN(C(=O)c3ccc([N+](=O)[O-])cc3)CC2)cc1OCc1ccccc1 | 72
Cc1cccc(C)c1NC(=O)c1cccc([N+](=O)[O-])c1 | 0
CCOc1ccc(C(=O)Nc2cc3nn(-c4ccc(C)cc4)nc3cc2C)cc1 | 0
COc1cccc(-n2c(/C=C/c3cn(C)c4ccccc34)nc3ccccc3c2=O)c1 | 76
CCN(CC)c1ccc(C=C(C#N)C#N)c(OC)c1 | 0
COc1ccc(C2Nc3ccccc3NC3=C2C(=O)CC(c2ccc(OC)c(OC)c2)C3)cc1 (stereo unspecified) | 0
CCOc1ccc(S(=O)(=O)NNc2ccccc2)cc1 | 0
O=C1NC(=S)N(c2ccc(Cl)cc2)C(=O)/C1=C/C=C/c1ccccc1 | 0
CCCc1cc(=O)oc2cc(OCc3c(F)cccc3Cl)ccc12 | 0
COc1ccc(C2CC(=O)C3=C(C2)Nc2ccccc2NC3c2ccc(OC(C)=O)c(OC)c2)cc1OC (stereo unspecified) | 0
COc1ccc(C2CC(=O)C3=C(C2)Nc2ccccc2NC3c2cccc(Br)c2)cc1OC (stereo unspecified) | 122
O=C1C=C(c2ccccc2)CC(c2ccccc2)C1n1nnc2ccccc21 (stereo unspecified) | 95
CCOC(=O)C(=CNc1cc(C)ccc1O)C(=O)OCC | 0
O=C(Nc1c(Cl)cccc1Cl)c1ccccc1 | 0
Cc1cc(N2C(=O)NC(=O)/C(=C\C=C\c3ccco3)C2=O)ccc1Br | 0
O=C1NN(c2ccc(Br)cc2)C(=O)/C1=C\c1ccccc1 | 0
Cc1cc(C)c(N2C(=O)NC(=O)/C(=C/c3ccc([N+](=O)[O-])o3)C2=O)c(C)c1 | 0
Cc1cccc(N2C(=O)NC(=O)/C(=C\c3cc(C)n(-c4cccnc4)c3C)C2=O)c1 | 0
O=C(Nc1ccc(O)c(-c2nc3ccccc3s2)c1)c1cc([N+](=O)[O-])ccc1Cl | 60
Cc1ccc(OCC(=O)O/N=C(\N)c2cccnc2)c(C)c1 | 0
CCc1ccccc1NC(=O)C1CC(=O)N(c2ccc(Br)cc2)C1 (stereo unspecified) | 0
COc1ccc(C2CC(=O)C3=C(C2)Nc2ccccc2NC3c2cccc3ccccc23)cc1OC (stereo unspecified) | 0
CC(C)Oc1ccc(/C=N/NC(=O)C(=O)NC2CCCC2)cc1 | 0
SMILES | ER stress surv
C/C(=N\Nc1nnc2c(n1)[nH]c1ccccc12)c1cccs1 | 0
CCCCCCCc1c(C)[nH]n(-c2nnc3c(n2)[nH]c2ccccc23)c1=O | 0
Cc1c(NC(=O)c2cc([N+](=O)[O-])ccc2Cl)cccc1-c1nc2ccccc2s1 | 0
COc1ccc(C(=O)N/C(=C/c2ccc(Br)cc2)c2nc3ccccc3[nH]2)cc1 | 0
O=C1CC(N2CCN(C(c3ccccc3)c3ccccc3)CC2)C(=O)N1c1ccc(F)cc1 (stereo unspecified) | 0
O=C(c1ccc(Cl)cc1)N1CCN(c2cccc(Cl)c2)CC1 | 0
COc1cc(CN2CCN(C(=O)c3ccc([N+](=O)[O-])cc3)CC2)cc(OC)c1OC | 0
Cn1cc(/C=C/c2nc3ccccc3c(=O)n2-c2ccc([N+](=O)[O-])cc2)c2ccccc21 | 0
O=C(NCCCN1CCOCC1)c1cc2n(n1)C(C(F)(F)F)CC(c1ccc(Cl)c(Cl)c1)N2 (stereo unspecified) | 0
Cn1c(O)c(C(=NCc2ccccc2)c2ccccc2)c(=O)n(C)c1=O | 0
Cc1cnn(-c2cc(C(F)(F)F)nc(-c3ccccc3)n2)c1 | 0
COc1ccc(C2CC(=O)C3=C(C2)Nc2ccccc2NC3c2cc(Br)ccc2OC)cc1OC (stereo unspecified) | 112
COc1ccc(OC)c(CN2CCN(S(C)(=O)=O)CC2)c1 | 0
CCCc1ncc(C(O)c2ccc(OCC)cc2)n1C (stereo unspecified) | 0
CC(NS(=O)(=O)c1ccc(F)cc1)C1C2CC3CC(C2)CC1C3 (stereo unspecified) | 0
CC(=O)N(c1ccc(Br)cc1)C1SC(=O)N(c2cccc(C)c2)C1=O (stereo unspecified) | 0
CN(C)c1nccc(N(Cc2ccccc2)Cc2ccccc2)c1C#N | 83
CC(C)(C)c1ccc(C(=O)Nc2ccc3[nH]c(=O)[nH]c3c2)cc1 | 0
COc1ccccc1N1CCN(C(=O)c2ccc(CN(c3cc(Cl)ccc3C)S(=O)(=O)c3ccccc3)cc2)CC1 | 0
O=C(NCCC(c1ccccc1)c1ccccc1)C1CCCCC1 | 0
CN(C)c1ccc(/C=C(/c2ccccc2)c2nc3ccccc3[nH]2)cc1 | 0
CC(=O)N1C(Nc2ccccc2)CC(C)N1c1ccccc1 (stereo unspecified) | 0
CC1=C(C(=O)Nc2ccccc2)C(c2ccc([N+](=O)[O-])cc2)N2C(=O)CSC2=N1 (stereo unspecified) | 0
CCC(C)c1ccc(OCCOc2ccc(/C=C3/SC(=S)N(C)C3=O)cc2OC)cc1 (stereo unspecified) | 89
COc1ccc(C2CC(=O)C3=C(C2)Nc2ccccc2NC3c2cc(OC)c(OC)cc2OC)cc1 (stereo unspecified) | 0
SMILES | ER stress surv
COc1ccc(CN2CCN(C(=O)c3ccccc3OC)CC2)cc1OCc1ccccc1 | 0
O=C(Nc1cccc2ccccc12)C1OC2OC3(CCCCC3)OC2C2OC3(CCCCC3)OC12 (stereo unspecified) | 115
COc1ccc(/C=C(/c2ccccc2)c2nc3ccccc3[nH]2)cc1 | 51
COc1ccc(C2Nc3ccccc3NC3=C2C(=O)CC(c2ccccc2)C3)cc1OC (stereo unspecified) | 0
CCc1cc2c(N3CCCCC3)ncnc2s1 | 0
COc1ccc(C(=O)N2CCN(Cc3ccccc3)CC2)cc1[N+](=O)[O-] | 0
CN(C)CCN(Cc1ccccc1)c1ccnc(N(C)C)c1C#N | 0
O=C(Nc1ccc(O)c(-c2nc3ccccc3s2)c1)c1cccc(Cl)c1Cl | 0
COc1ccc(C2CC(=O)C3=C(C2)Nc2ccccc2NC3c2ccccc2C(F)(F)F)cc1OC (stereo unspecified) | 124
O=C1NC(=O)N(c2ccc(Cl)cc2)C(=O)/C1=C\C=C\c1ccco1 | 54
O=C(CSc1nc2ccccc2s1)Nc1ccc(F)c([N+](=O)[O-])c1 | 0
O=C(c1cccc(Cl)c1)N1CCN(c2cccc(Cl)c2)CC1 | 0
COc1ccc(CN2CCN(C(=O)c3ccc(F)cc3)CC2)cc1OCc1ccccc1 | 53
COc1ccc(C2CC(=O)C3=C(C2)Nc2ccccc2NC3c2ccccc2C)cc1OC (stereo unspecified) | 0
COc1ccc(C2CC(=O)C3=C(C2)Nc2ccccc2NC3c2ccc(OCc3ccccc3)c(OC)c2)cc1OC (stereo unspecified) | 125
COc1ccc(C2CC(=O)C3=C(C2)Nc2ccccc2NC3c2cccc(C(F)(F)F)c2)cc1OC (stereo unspecified) | 135
CC1(C)OC2OC(C(=O)Nc3ccccc3)C3OC(C)(C)OC3C2O1 (stereo unspecified) | 0
CC(=O)c1cccc(NC(=O)/C(=C\c2cccs2)NC(=O)c2cccs2)c1 | 0
Cc1cc(C)nc(SCC(=O)Nc2ccc(Cl)c(Cl)c2)n1 | 0
O=C(c1ccc(F)cc1)N1CCN(c2ccc(F)cc2)CC1 | 0

Source: PubChem (Sanford-Burnham Center for Chemical Genomics)
